# Results filed as inconclusive are left out. Active and inactive are the calls of the source. The call rests on the fitted dose curve; in most records, active means well fitted activation curve with a large enough effect; inconclusive means small, poorly fitted or top-dose-only effect; inactive means flat fitted curve, though single readings scatter.
# Experiment: Confirmation Concentration-Response Assay for qHTS Assay for Epigenetic Modulators
# Settings: murine C127i LDR cells, GFP reporter derepression, 30 h
# Text: NIH Molecular Libraries Screening Centers Network [MLSCN] NIH Chemical Genomics Center [NCGC] MLSCN Grant: 1 X01 MH079860-01 Assay Provider: Elisabeth D. Martinez, University of Texas SW Medical Center NCGC Assay Overview: This assay, used for the primary screen, was employed here to confirm actives identified from the Locus Derepression (LDR) assay (PubChem AID 1865). The LDR assay detects the derepression of a GFP reporter that is stably integrated in a region of the genome of murine c127i mammary cells that is presumably silenced. Compounds that derepress or induce this reporter locus are identified by enumerating GFP positive cells using an Acumen Explorer Ex3 (TTP Labtech) laser-scanning microplate cytometer.
# NCGC Assay Protocol Summary: Three hundred LDR cells in 5 uL per well were dispensed into black, clear-bottom 1536-well plates. Twenty-three nL compound was transferred to the assay plate and cells were incubated 30 hours at 37 C. Medium was removed, cells were washed two times with PBS, and GFP-positive cells were enumerated as fluorescent objects between the sizes of 20 to 120 um width and depth using an Acumen Explorer Ex3 (TTP Labtech) laser-scanning microplate cytometer. For further details, see Johnson, RL, Huang, W, Jadhav, A, Austin, CP, Inglese, J, Martinez, ED (2008). A quantitative high-throughput screen identifies potential epigenetic modulators of gene expression. […]
compound,measurement,value
O=C1NC(=O)N(CCc2ccc(F)cc2)C(=O)/C1=C/C=C/c1ccccc1,Potency,12.6 µM (active)

# — PubChem BioAssay AID493067 (National Center for Advancing Translational Sciences (NCATS), 2011)
